Assay outcomes as filed in PubChem BioAssay.
TDP1 cell noCPT – qHTS for Inhibitors of human tyrosyl-DNA phosphodiesterase 1 (TDP1): qHTS in cells in absence of CPT; AID 686978, 2013; Potency, µM (titrated, usually from 46.2 µM), without a hit: at the top dose activity change, negative = growth inhibition, hits mostly inhibitors; 420,000 tested, 15% active; DT40 Tdp1-/- hTDP1 cells, no CPT, ATP luminescence, 48 h; further: potency means the concentration at half of the fitted maximal effect; on the % scale 0 is the no-effect control and ±100 the full control effect; nearly all actives have a fitted effect of over 55% in size
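Chicken DT40 Tdp1-/- cells stably complemented with human TDP1 were seeded at 400 cells/well with DMSO in place of 20 nM camptothecin. After compound pinning, cells grew at least 48 hr at 37 °C; viability read by CellTiter-Glo luminescence.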
BCR signal inh – qHTS Assay to Find Inhibitors of Chronic Active B-Cell Receptor Signaling; ABC-DLBCL IkBa-CBG/CBR reporter, luminescence ratio, 4 h; 340,000 tested, 0.05% active; AID 493014, 2011; Potency, µM (titrated, usually from 46.1 µM), without a hit: top-dose activity change, negative = inhibition, hits mostly inhibitors; active means well fitted inhibition curve with a large enough effect in the signal ratio, with a control signal flat, not every such curve was filed as active; inconclusive means small, poorly fitted or top-dose-only effect, or effect the other way, or a change in a side signal; the % refers to the signal ratio;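 further: potency means the concentration at half of the fitted maximal effect; plate controls were basal doxycycline-induced cells for no effect and cells given 10 µM MG132 for full effect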
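TMD8 ABC-DLBCL cells carrying doxycycline-inducible green luciferase fused to IkappaBalpha plus unfused red luciferase were exposed to compounds (up to 46 uM) for 4 hrs at 37C. Activity came from the overlap-corrected green/red luminescence ratio.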
SW480 rereplic – A quantitative high throughput screen for small molecules that induce DNA re-replication in SW480 colon adenocarcinoma cells; Potency, µM (top dose mostly 46.1 µM), inactives show at the highest dose re-replication activation, actives largely listed as activators; SW480 DNA re-replication, Hoechst DNA content imaging, 48 h; 340,000 tested, 1.8% active; AID 624297, 2012; further: potency means the concentration at half of the fitted maximal effect; % of control where 0% means no effect; nearly all actives have a fitted effect of over 55% in size
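Readout is total intensity of Hoechst-stained nuclei, excited at 405 nm and collected at 500-530 nm. Compound treatment lasted 48 hr at 37 C in 5% CO2 before staining.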
IL-1B inflam inh – qHTS for Inhibitors of Inflammasome Signaling: IL-1-beta AlphaLISA Primary Screen; THP-1 LPS/ATP IL-1B secretion, AlphaLISA, 16 h; hits give low values; activity change, % at 57.5 µM; 360,000 tested, 4.7% active; AID 743279, 2014; in the data active means activity change below about -50%; inconclusive means mostly about -30% to -49%; further: on the % scale 0 is the no-effect control and ±100 the full control effect
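THP-1 cells pretreated 1 hr with compounds (up to 57.5 uM final), then stimulated with LPS (250 ng/mL final) plus ATP (1.25 mM final); secreted IL-1B measured by AlphaLISA after 16 hr, decreased signal indicating inhibition.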
DT40 TDP1 CPT – qHTS for Inhibitors of human tyrosyl-DNA phosphodiesterase 1 (TDP1): qHTS in cells in presence of CPT; Potency, µM (top dose mostly 46.2 µM), for inactives: at the top dose activity change, negative = growth inhibition, most hits filed as inhibitors; 420,000 tested, 12% active; chicken DT40 Tdp1-/-;hTDP1 cells + 20 nM CPT, ATP luminescence, 48 h; further: potency means the concentration at half of the fitted maximal effect; on the % scale 0 is the no-effect control and ±100 the full control effect; nearly all actives have a fitted effect of over 55% in size
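Chicken DT40 Tdp1-/- cells complemented with human TDP1, 400 cells/well, exposed to compounds plus 20 nM camptothecin for at least 48 h at 37 C; viability read as ATP content by CellTiter-Glo luminescence.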
MCF10A rerep – A quantitative high throughput screen for small molecules that induce DNA re-replication in MCF 10a normal breast cells. MCF 10A DNA re-replication, Hoechst nuclear intensity, 48 h. Potency, µM (highest dose often 46.1 µM), inactives show at the top dose activity, positive = re-replication, hits mostly activators. 350,000 tested, 2.9% active. AID 624296, 2012; further: potency means the concentration at half of the fitted maximal effect; % of control where 0% means no effect; nearly all actives have a fitted effect of over 50% in size
An asterisk follows results filed as active; i = inactive; ? = inconclusive; nt = no result shown; [ ] = remark or other dose. In the library only some 19% were active in any assay of this set; here they are far more common. Unless noted, the call rests on the fitted dose curve; in most records, active means well fitted curve in the direction sought with a large enough effect; inconclusive means small, poorly fitted or top-dose-only effect, or another doubt; inactive means no such curve, though single readings can be large; an effect the other way counts as inactive or inconclusive.

SMILES | TDP1 cell noCPT | BCR signal inh | SW480 rereplic | IL-1B inflam inh | DT40 TDP1 CPT | MCF10A rerep
COc1cc(-c2coc3c(C(=O)NCc4ccc(OC)c(OC)c4)cccc23)ccc1O | 4.61µM* | nt | nt | -5.2 | 5.8µM* | nt
CCOc1ccc(CCNC(=O)c2ccc(CS(=O)Cc3ccc(Cl)cc3)o2)cc1OCC (configuration not stated) | 14.6µM* | -0.7% | -6.2% | 12.1 | ? | 4.9%
COc1ccc(Cc2c(C3CCCCC3)nc3ccc(Br)cn23)c(C)c1 | 23.1µM* | nt | nt | 33.2 | 16.4µM* | nt
CCOC(=O)c1ccc(N2C(=O)CC(N3CCCC(C)C3)C2=O)cc1 (configuration not stated) | ? | 7.9% | 0.2% | 12.5 | 12.6µM* | -5.6%
O=C(NCCC1CCCCN1S(=O)(=O)c1ccccc1)C(=O)NCc1cccnc1 (configuration not stated) | 5.1% | -2.4% | 0.4% | 4.0 | 5.6% | 4.9%
Clc1ccc2nc(-c3ccccc3)c(Cc3ccsc3)n2c1 | ? | nt | nt | 65.3 | -5.4% | nt
Cc1ccc(OCC(=O)Nc2ccc(N3CCN(C(=O)c4ccco4)CC3)cc2)cc1 | 23.1µM* | -17.2% | -3.8% | -58.9* | ? | 25.6%
CCOC(=O)c1ccc(N/C=C/C(=O)C(C)(C)C)cc1 | -14.3% | 0.3% | 1.5% | -25.0 | -12.5% | 0.5%
Cc1cc(Cl)ccc1NC(=O)CCC(=O)N/N=C/c1cc([N+](=O)[O-])ccc1O | 8.2µM* | 2.1% | 19.9% | 68.4 | 6.51µM* | 0.1%
CCC1CN(C(=O)N2CCC(C(=O)NCCc3ccccc3C)CC2)c2ccccc2O1 (configuration not stated) | 20.6µM* | nt | nt | nt | ? | nt
Cc1ccc(C2CC(c3ccccc3)=NN2c2ccc(S(N)(=O)=O)cc2)cc1 (configuration not stated) | ? | nt | nt | ? | 29.1µM* | nt
CN(C)CCCNS(=O)(=O)c1cc(Cl)ccc1Cl | -0.5% | 14.7% | -8.2% | 13.1 | -4.6% | 2.2%
COc1ccc2c(c1)c(=O)c(C(=O)c1ccccc1)cn2Cc1ccc(C)cc1 | 16.4µM* | ? | ? | -3.6 | ? | ?
CCOC(=O)CC(=O)CSc1nc2c(sc(=S)n2-c2ccccc2)c(=O)[nH]1 | -12.2% | 12.5% | 3.6% | 20.0 | -20.3% | 16.4µM*
OC(c1ccccc1)c1ncc(-c2cccc(OCc3ccccc3)c2)[nH]1 (configuration not stated) | ? | nt | nt | -11.7 | ? | nt
C=C(C)CNC(=S)N/N=C/C1=CCC2CC1C2(C)C (configuration not stated) | 7.31µM* | ? | 11.3% | 9.7 | 7.31µM* | ?
CCOC(=O)[C@]12CCC=C1N(CCC1=CCCCC1)C(=O)[C@H](CC(=O)NCC1CCCCC1)C2 | ? | nt | nt | 0.0 | 23.1µM* | nt
CCOc1ccc(NC(=O)Cn2cc(C(=O)c3ccc(OCC)cc3)c(=O)c3cc4c(cc32)OCCO4)cc1 | 5.8µM* | nt | nt | nt | 13µM* | nt
Cc1cc(SCC(=O)Nc2c(C)n(C)n(-c3ccccc3)c2=O)nc2ccccc12 | 10.1% | 0.7% | -5.0% | -8.8 | 6.3% | -6.5%
CCC(C)c1ccc(S(=O)(=O)N2CCN(CC(O)COCC3CCCO3)CC2)cc1 (configuration not stated) | -12.2% | -0.5% | -0.3% | -4.2 | -2.9% | 3.3%
CO[C@@H]1CN(C)C(=O)c2cc(NC(=O)Nc3ccc4c(c3)OCO4)ccc2OC[C@@H](C)N(C)C[C@H]1C | 3.0% | nt | nt | -20.7 | 12.1% | nt
CN1CCN(c2ncnc3c2ncn3[C@H]2CN(C)C[C@@H](CO)O2)CC1 | -25.6% | nt | nt | -6.0 | -18.8% | nt
COc1ccc(-n2nc3cc(C)c(NC(=S)NC(=O)c4ccccc4C)cc3n2)cc1 | ? | 7.8% | 10.8% | -4.2 | ? | 3.66µM*
COc1ccc(CCNc2nc(-c3ccc(NC(C)=O)cc3)cs2)cc1OC | ? | 0.6% | -2.0% | -16.6 | ? | ?
Cc1cc(Nc2ccccc2C(=O)O)n2ncnc2n1 | -4.6% | nt | nt | -10.9 | -5.9% | nt
SMILES | TDP1 cell noCPT | BCR signal inh | SW480 rereplic | IL-1B inflam inh | DT40 TDP1 CPT | MCF10A rerep
Cc1ccc2cc(CN(CC3CCCO3)S(=O)(=O)c3ccccc3)c3nnnn3c2c1 (configuration not stated) | -28.7% | 5.7% | 0.2% | -9.8 | 29.1µM* | -0.6%
COc1ccc(Cn2cc(C(=O)c3ccc(C)c(C)c3)c(=O)c3ccccc32)cc1 | 16.4µM* | nt | nt | nt | ? | nt
CC(C)NC(=S)N/N=C/C1=CCC2CC1C2(C)C (configuration not stated) | ? | ? | -3.8% | 15.3 | ? | 2.6%
O=C(/C=C/c1cccnc1)c1ccccc1O | ? | -4.4% | -8.6% | -2.3 | ? | 21.2%
COc1ccc(-c2cn3ccccc3n2)cc1OC | ? | ? | -11.6% | 22.1 | ? | ?
CN1CCN(C(c2ccc(Br)cc2)c2cc(Cl)c3cccnc3c2O)CC1 (configuration not stated) | 14.6µM* | ? | ? | -105.8* | 16.4µM* | ?
CCCCc1ccc(S(=O)(=O)N2CCN(C(=O)c3ccco3)CC2)cc1 | 8.2µM* | -0.4% | -372.6% | ? | ? | 5.4%
O=C(NCCCO)C(=O)Nc1ccc2c(c1)N(S(=O)(=O)c1cccs1)CCC2 | ? | -15.5% | 11.2% | 21.5 | ? | 13.6%
Nc1ccc(N2CCN(C(=O)c3cccs3)CC2)cc1 | 14.6µM* | -8.5% | -5.7% | -4.5 | ? | -1.4%
C#CCN(C(=O)c1ccc(OC2CCN(C(=O)CCOC)CC2)cc1)C1CCCCC1 | ? | -2.7% | -35.9% | 49.0 | 23.1µM* | 8.1%
CC(=O)N[C@@H]([C@@H](O)[C@H](O)[C@H](O)CO)[C@@H](O)CC(=O)C(=O)O | -0.6% | nt | nt | nt | 15.3% | nt
Cc1csc2c(=O)[nH]cnc12 | 0.2% | -7.1% | -0.9% | 6.6 | 15.9% | -3.2%
